Structures are written as SMILES. Several values for one entry are separate records, joined by “and”; a condition that tells them apart may be missing. Identical values can stand only once. Screen size: about 9,600 compounds; about 20 (0.2%) were called active.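 Rule for the calls: active = highest normalized replicate activity of 15 or more, or at least half the replicates reach 15 or more; inactive = neither condition met.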 For the sample, actives were picked, then their nearest neighbours and some compounds at random. The source holds several records for some structures; these can differ, active in one and inactive in another.

A short description of the assay: Pax4 mRNA upregulation in alpha cells – RT-PCR, mouse alpha TC1 cells, single point, primary screen (AID 1053180).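 Note: Pax4 Ct normalized to GAPDH with activation seen as lower delta delta Ct; plate controls were plate neutral control wells for no effect and Pax4 plasmid positive control for full effect.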 The conditions noted are these: Pax4 mRNA qPCR, 6 days, at 10 µM, stronger effect = higher value, 100% = Pax4 plasmid added at qPCR. In general terms: Real-time PCR tracks product formation cycle by cycle.
In the case of `COCCNC(=O)C[C@H]1C[C@@H]2c3cc(NC(=O)CN(C)C)ccc3O[C@@H]2[C@@H](CO)O1`, the activation is 0.003% (inactive).

Turning to `O=C(c1ccc2c(c1)OCO2)N1C[C@@H]2N[C@H](C1)C2c1ccc(/C=C/c2ccccc2)cc1` (stereo partly drawn), the activation was 0.452% (inactive) and 0.1% (inactive). Consider `N#C[C@@H]1[C@@H](c2ccccc2-c2cccc(F)c2)[C@H](CO)N1C(=O)C1CC1`, for which the activation is 0.0185% (inactive). In the case of `CCN1CC(=O)N2[C@@H](CO)[C@H](c3ccc(Br)cc3)[C@@H]2C1`, the activation is 0% (inactive).

`O=C(C[C@@H]1CC[C@H]2[C@@H](COC[C@H](O)CN2S(=O)(=O)c2cccc(F)c2)O1)NCc1ccncn1`: the activation was 0.011% (inactive). On to `O=C(c1cccc(F)c1)N1CC(=O)N2[C@@H](CO)[C@H](c3ccc(C4=CCCCC4)cc3)[C@@H]2C1`, for which the activation was 0.025% (inactive). As to `O=C(C1CCOCC1)N1CC(=O)N2[C@H](CO)[C@@H](c3ccc(/C=C/c4ccccc4)cc3)[C@H]2C1`, the activation was 0.002% (inactive).

As for `Cc1ccccc1S(=O)(=O)N1C[C@@H]2N[C@H](C1)C2c1ccc(/C=C/c2ccccc2)cc1` (stereo partly drawn), the activation is 0.183% (inactive). With `O=C(NC1CCCC1)N[C@H]1C=C[C@H](CC(=O)N2CCOCC2)O[C@H]1CO`, the activation is 0.0045% (inactive). For `CN(C[C@@H]1[C@@H](c2ccccc2)[C@H](CO)N1CC1CC1)C(=O)c1ccc(F)cc1`, the activation is -0.002% (inactive). As for `Cc1ccccc1S(=O)(=O)N1C[C@@H]2N[C@H](C1)C2c1ccc(-c2cccc(C#N)c2)cc1` (stereo partly drawn), the activation was 0.966% (inactive) and 11.5% (active). The result for `O=C(Nc1ccccc1)N1CC(=O)N2[C@@H](CO)[C@H](c3ccc(C#CC4CCCCC4)cc3)[C@@H]2C1` reads 0% (inactive); that for `N#Cc1cccc(-c2ccc(C3[C@@H]4CN(C(=O)Nc5ccc(C(F)(F)F)cc5)C[C@H]3N4)cc2)c1` (stereo partly drawn), 8.39% (active) and 0.03% (inactive). Take `CCCNC(=O)N1[C@H](CO)[C@@H](c2ccccc2-c2cccc(C)c2)[C@@H]1C#N`: the activation was 0.0075% (inactive). To `Cc1ccc(S(=O)(=O)Nc2cccc3c2O[C@@H](CN(C)C(=O)Nc2ccc(C(F)(F)F)cc2)[C@@H](C)CN([C@H](C)CO)C3=O)cc1` belongs 0.002% (inactive); to `CO[C@@H]1CC[C@@H]2CCOc3c(C#N)cccc3C(=O)N(C)CCCC(=O)N(C)C[C@H]1O2`, 0% (inactive); to `COc1cccc(-c2ccc3c(c2)O[C@H](CN(C)Cc2cccnc2)[C@H](C)CN([C@@H](C)CO)S3(=O)=O)c1`, 0.057% (inactive). Turning to `O=C(C[C@H]1CC[C@H]2[C@@H](COC[C@@H](O)CN2S(=O)(=O)c2ccc(F)cc2)O1)NCCN1CCCCC1`, the activation is 0.003% (inactive). Take `Cc1noc(C)c1S(=O)(=O)N(C)C[C@H]1Oc2c(NS(=O)(=O)c3cn(C)cn3)cccc2C(=O)N([C@@H](C)CO)C[C@@H]1C`: the activation is -0.005% (inactive).

Turning to `C[C@@H]1CN([C@H](C)CO)C(=O)Cc2cc(NC(=O)C3CCCCC3)ccc2O[C@H]1CN(C)Cc1ccc(Cl)c(Cl)c1`, the activation was 0.389% (inactive). `C[C@H](NC(=O)C[C@@H]1C=C[C@H](NC(=O)c2cccnc2)[C@@H](CO)O1)c1ccccc1`: the activation is 0.001% (inactive).

Turning to `C[C@@H]1CN([C@H](C)CO)C(=O)Cc2cc(NS(=O)(=O)c3ccc(Cl)cc3)ccc2O[C@@H]1CN(C)C(=O)Nc1ccc(C(F)(F)F)cc1`, the activation is 0.005% (inactive). Turning to `CCS(=O)(=O)N1Cc2cc(C(=O)NCCOC)nc(-c3cccc(-c4ccncc4)c3)c2[C@H]1CCO`, the activation is 0% (inactive).

`Fc1cccc(-c2ccc(C3[C@@H]4CN(Cc5cncnc5)C[C@H]3N4)cc2)c1` (stereo partly drawn): the activation was 0.047% (inactive) and 0.0125% (inactive).

Turning to `CC(C)(O)C#Cc1ccc([C@H]2[C@H]3CN(S(C)(=O)=O)CCCCN3[C@H]2CO)cc1`, the activation is 0.0005% (inactive). For `CN(C)C(=O)C[C@H]1C[C@@H]2c3cc(NC(=O)Nc4ccc(F)cc4)ccc3O[C@@H]2[C@@H](CO)O1`, the activation was 0.013% (inactive). On to `CN(C)c1ccc2c(c1)[C@@H]1C[C@@H](CC(=O)NC3CCCCC3)O[C@@H](CO)[C@@H]1O2`, for which the activation was 0.029% (inactive). To `C[C@@H]1CN([C@H](C)CO)C(=O)c2cc(NS(=O)(=O)c3ccccc3)ccc2O[C@@H](C)CCCCO[C@@H]1CN(C)C(=O)C1CCCCC1` belongs -0.001% (inactive); to `C[C@@H]1CN([C@@H](C)CO)C(=O)c2ccccc2-c2ccccc2CO[C@@H]1CN(C)C(=O)NC1CCCCC1`, -0.0015% (inactive); to `COc1cccc(-c2cccc(-c3nc(C(=O)O)cc4c3[C@@H](CCO)N(S(=O)C(C)(C)C)C4)c2)c1` (stereo partly drawn), 0% (inactive). On to `C[C@@H]1CN([C@@H](C)CO)C(=O)Cc2cc(NC(=O)C3CCCCC3)ccc2O[C@@H]1CN(C)Cc1ccc(Cl)c(Cl)c1`, for which the activation was 46.5% (active). As for `O=C(c1ccccc1)N1CC(=O)N2[C@H](CO)[C@H](c3ccc(-c4ccccc4)cc3)[C@@H]2C1`, the activation is 0.0005% (inactive). In the case of `COCC#Cc1ccc([C@H]2[C@@H](CO)N3CCCCN(C(=O)NC4CCCC4)C[C@H]23)cc1`, the activation was 0.001% (inactive). To `COc1ccc(S(=O)(=O)Nc2ccc3c(c2)C(=O)N([C@@H](C)CO)C[C@H](C)[C@H](CN(C)S(=O)(=O)c2ccc(Cl)cc2)OCCCC[C@H](C)O3)cc1` belongs 0.0535% (inactive); to `O=C(Nc1ccc(F)cc1)N1[C@@H]2CNc3ccccc3[C@@H]2[C@@H]1CO`, 0.0065% (inactive); to `N#C[C@@H]1[C@@H](c2ccccc2-c2ccccc2F)[C@@H](CO)N1C(=O)Cc1ccccc1`, 0.0105% (inactive). With `CO[C@@H]1CN(C)C(=O)c2ccc(NC(=O)c3ccccc3F)cc2OC[C@H](C)N(C)C[C@H]1C`, the activation was 0.0025% (inactive).

As for `CO[C@@H](CN(C)Cc1cc(F)ccc1F)[C@H](C)CN(C(=O)Nc1ccc(C(F)(F)F)cc1)[C@H](C)CO`, the activation was 0.0205% (inactive).

With `CC(C)[C@@H]1CCc2cnnn2COC[C@H](Cc2ccccc2)NC1=O`, the activation is -0.0175% (inactive). With `CO[C@@H](CN(C)Cc1cc(F)ccc1F)[C@@H](C)CN(C(=O)Nc1ccc(C(F)(F)F)cc1)[C@H](C)CO`, the activation was 19.2% (active). For `O=C1CN(S(=O)(=O)c2cccc(F)c2)C[C@@H]2[C@@H](c3ccc(C4=CCCC4)cc3)[C@H](CO)N12`, the activation was 0.006% (inactive). On to `CO[C@@H]1CC[C@H]2CCOc3c(C#N)cccc3C(=O)N(C)CCCC(=O)N(C)C[C@H]1O2`, for which the activation is 0.001% (inactive). The result for `COc1ccccc1S(=O)(=O)N(C)C[C@@H]1OCc2cn(nn2)CCCC(=O)N([C@H](C)CO)C[C@H]1C` reads 0.001% (inactive). To `O=C(C[C@@H]1C[C@@H]2c3cc(NS(=O)(=O)c4ccccc4)ccc3O[C@@H]2[C@H](CO)O1)NCC(F)(F)F` belongs 0.001% (inactive); to `COc1ccc2c3c(n(C)c2c1)[C@H](CO)N(C)CC31CN(S(=O)(=O)c2cccs2)C1`, 0.001% (inactive); to `CC[C@H]1C/C=C\C[C@@H](c2ccccc2)NC(=O)CCC(=O)N1`, -0.01% (inactive).

On to `Cn1cnc(S(=O)(=O)N[C@H]2CC[C@H](CC(=O)NCC3CCCCC3)O[C@@H]2CO)c1`, for which the activation was -0.0005% (inactive). On to `C[C@H]1CNC(=O)[C@@H](Cc2ccc(C(F)(F)F)cc2)CCn2nncc2COC1`, for which the activation was 7.98% (active). On to `C[C@H](CO)N1C[C@H](C)[C@H](CN(C)Cc2ccc3c(c2)OCO3)Oc2ccc(NS(=O)(=O)c3cn(C)cn3)cc2CC1=O`, for which the activation is 0.004% (inactive). To `CNC[C@H]1Oc2cc(C#Cc3ccccc3OC)ccc2S(=O)(=O)N([C@H](C)CO)C[C@@H]1C` belongs 0.402% (inactive); to `O=C(C[C@H]1CC[C@@H]2[C@H](COC[C@H](O)CN2Cc2ccc3c(c2)OCO3)O1)N1CCCCC1`, 0.002% (inactive); to `COc1ccc2c3c([nH]c2c1)[C@H](CO)N(S(=O)(=O)c1cn(C)cn1)CC31CCN(CC2CCCCC2)CC1`, 0.0045% (inactive).

`CN(C)CC(=O)N1[C@H](CO)[C@@H](c2ccc(C#CC3CCCCC3)cc2)[C@@H]1C#N`: the activation is 0.005% (inactive).

As to `CO[C@H](CN(C)Cc1ccc2c(c1)OCO2)[C@H](C)CN(C(=O)Nc1ccc(F)cc1)[C@H](C)CO`, the activation was 0.0005% (inactive). To `C/C=C/c1ccc([C@H]2[C@@H](CO)N3C(=O)CN(Cc4ccc(F)cc4)C[C@@H]23)cc1` belongs 86.9% (active); to `COCC(=O)N1[C@H](CO)[C@@H]2c3ccccc3N(C)C[C@@H]21`, 0.0025% (inactive). To `C/C=C/c1ccc([C@H]2[C@@H](CO)N3C(=O)CN(Cc4ccc(F)cc4)C[C@H]23)cc1` belongs 0% (inactive). Turning to `COc1ccccc1-c1ccc(C2[C@@H]3CN(Cc4cccc(F)c4)C[C@H]2N3)cc1` (stereo partly drawn), the activation was 0.062% (inactive). Regarding `C[C@@H]1CCCCO[C@H](CN(C)C(=O)c2ccncc2)[C@H](C)CN([C@H](C)CO)C(=O)c2cc(NS(=O)(=O)c3cccs3)ccc2O1`, the activation was 0.001% (inactive). On to `COCC(=O)Nc1ccc2c(c1)OC[C@H](C)N(C)C[C@H](C)[C@H](OC)CN(C)C2=O`, for which the activation was 0% (inactive). For the compound `C/C=C/c1ccc([C@@H]2[C@H](CO)N3CCCCN(S(=O)(=O)c4ccc(OC)cc4)C[C@@H]23)cc1`, the activation was 0.0005% (inactive). On to `O=C(C[C@@H]1CC[C@H]2[C@@H](COC[C@@H](O)CN2C(=O)Cc2ccccc2)O1)NC1Cc2ccccc2C1`, for which the activation was 0.021% (inactive). For `C(=C\c1ccc(C2[C@@H]3CN(Cc4ccc5c(c4)OCO5)C[C@H]2N3)cc1)/c1ccccc1` (stereo partly drawn), the activation is 10.3% (active) and 0.0555% (inactive). Consider `COc1ccc(CN(C)C[C@@H]2Oc3ccc(NC(=O)Nc4ccc5c(c4)OCO5)cc3CC(=O)N([C@@H](C)CO)C[C@@H]2C)cc1`, for which the activation is 0.002% (inactive). On to `Cc1nn(C)cc1NC(=O)C[C@@H]1CC[C@@H]2[C@@H](COc3ccc(NC(=O)c4cccc(F)c4)cc3C(=O)N2C)O1`, for which the activation was 0.0025% (inactive). Regarding `COc1ccc2c3c(n(C)c2c1)[C@@H](CO)NCC31CCN(CC2CCCCC2)CC1`, the activation was 0.027% (inactive). As for `COc1cccc(-c2ccc(C3[C@@H]4CN(Cc5ccccn5)C[C@H]3N4)cc2)c1` (stereo partly drawn), the activation was 0.0705% (inactive) and 213% (active). As for `C/C=C/c1ccc([C@@H]2[C@H](CO)N(C(C)=O)[C@H]2CN(C(C)=O)C2CCCC2)cc1`, the activation was 0.004% (inactive).

With `O=C(Cc1ccccc1)N1CC[C@@H]2[C@@H](CO)Nc3ccc(C#Cc4cccc(F)c4)cc3[C@@H]21`, the activation was 0.0035% (inactive). Take `Cc1ccc(S(=O)(=O)N2C[C@H]3[C@@H](c4ccccc42)[C@@H](CO)N3Cc2cccnc2)cc1`: the activation is 0.002% (inactive). `C[C@@H]1CNC(=O)[C@H](Cc2ccc(C(F)(F)F)cc2)CCn2nncc2COC1`: the activation was 0.259% (inactive). In the case of `CN(C)C(=O)c1cccc(-c2ccc([C@@H]3[C@@H](CO)N4CCCCN(CC5CCOCC5)C[C@@H]34)cc2)c1`, the activation is 0.001% (inactive). As to `COc1cccc(CN2C[C@@H]3N[C@H](C2)C3c2ccc(-c3ccccc3C)cc2)c1` (stereo partly drawn), the activation is 0.0245% (inactive) and 0.039% (inactive).

For the origin of these results see PubChem BioAssay AID1053180 (Broad Institute, 2014).
